From PubChem BioAssay (NCATS) come the findings set out here.

Assay [1] can be described thus: Cell Viability - LYMP2-020 (AID 986).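 Also: series mostly up to about 92 µM; cells exposed to compound for 24 h at 37 °C; plate controls were DMSO only for no effect and tetraoctylammonium bromide at 92 µM for full effect; nearly all actives have a fitted effect of over 55% in size.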 In a few lines: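 Acute cytotoxicity in a human lymphoblastoid line is scored as a concentration-dependent fall in cellular ATP after 24 hr at 37 C in complete medium. The positive control is tetraoctylammonium bromide, and potency is given as Hill-fit AC50.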
The nature of assay [2]: Cell Viability - LYMP2-022 (AID 987).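 Also: cells exposed to compound for 24 hr; 0% = DMSO alone and full effect = tetraoctylammonium bromide at 92 µM; nearly all actives have a fitted effect of over 55% in size.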 In a few lines:
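Acute toxicity in a human lymphoblastoid line is scored as decreased intracellular ATP after 24 hr compound treatment at 37 C. ATP is measured by CellTiter-Glo luminescence; curves are fitted with the Hill equation to give AC50.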

Assay [3] in a line: Cell Viability - LYMP2-024 (AID 988).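 Also: cells exposed to compound for 24 hr at 37 °C; plate controls were DMSO only for no effect and 92 µM tetraoctylammonium bromide for full effect; nearly all actives have a fitted effect of over 60% in size.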 The essentials:
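Acute toxicity is measured as concentration-dependent loss of intracellular ATP in a human lymphoblastoid line treated 24 hours at 37 C. Luciferase luminescence quantifies ATP; AC50 values come from standard Hill-equation modelling.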

Assay [4] can be described thus: Cell Viability - LYMP2-026 (AID 989).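 Also: cells exposed to compound for 24 h at 37 °C; % is scaled to controls: 0 for no effect and ±100 for the full control effect; nearly all actives have a fitted effect of over 50% in size.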 In a few lines:
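Concentration-dependent loss of intracellular ATP in human lymphoblastoid cells after 24 hr at 37 C, quantified by luciferase luminescence. AC50 derived from standard Hill equation.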

The nature of assay [5]: Cell Viability - LYMP1-002 - Assay at 24 hr (AID 993). Also: % is scaled to controls: 0 for no effect and ±100 for the full control effect. The essentials: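 qHTS, LYMP1-002 lymphoblastoid, 24 h cpd, 37 C, CellTiter-Glo ATP luminescence; AC50 via Hill eq.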
Assay [6] in a line: Cell Viability - LYMP1-002 - Assay at 40 hr (AID 994).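 Also: 0% = DMSO only and full inhibition = 92 µM tetraoctylammonium bromide; nearly all actives have a fitted effect of over 60% in size.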 The essentials:
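Viability in the human lymphoblastoid line was measured as intracellular ATP via CellTiter-Glo after 40 hr compound exposure. Tetraoctylammonium bromide served as positive control.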

A short description of assay [7]: qHTS Assay for Identification of Small Molecule Inducers of Hypoxia Response (AID 2120; active = well fitted curve in the direction sought with a large enough effect in the signal ratio, with a control signal flat, not every such curve was filed as active; the % refers to the signal ratio; also: 0% is about no effect). In a few lines:
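Induction of beta-lactamase reporter activity was measured in CellSensor HRE-bla ME-180 cells after 17 h compound treatment at 37 degrees C, using CCF4 substrate and the 460nm/530nm emission ratio to derive AC50 values.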
(In qHTS, concentration-response curves come from the screen itself.)

Assay [8] deals with Estrogen receptor (Homo sapiens) (UniProt P03372). Put plainly: qHTS assay for small molecule antagonists of estrogen receptor alpha signaling (AID 588513; active = well fitted curve in the direction sought with a large enough effect in the signal ratio, with a control signal flat, not every such curve was filed as active; the % refers to the signal ratio; also: % is scaled to controls: 0 for no effect and ±100 for the full control effect). In a few lines: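 Fluorescence from CCF4 substrate after 2 h at room temperature gave reporter activity; cells had been exposed to compound and 0.5nM 17-beta-estradiol for 18 h at 37 C. Hill-equation fitting yielded IC50 and maximal response.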

The target is the same in assay [9]. Description: qHTS assay for small molecule agonists of estrogen receptor alpha signaling (AID 588514; calls by dose curve;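 also: 0% = vehicle only and 100% = reference agonist; nearly all actives have a fitted effect of over 70% in size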). The essentials:
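Reporter-gene assay. […] controls beta-lactamase in HEK 293 GripTite cells; after 18 hrs with compound, CCF4 substrate is added for 2 hrs and fluorescence is read.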

For assay [10], the target named is Glucocorticoid receptor (Homo sapiens) (UniProt P04150). Description: qHTS assay for small molecule agonists of glucocorticoid receptor signaling (AID 588532; active = well fitted curve in the direction sought with a large enough effect in the signal ratio, with a control signal flat; the % refers to the signal ratio;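 also: 100% = dexamethasone at 0.1 µM and 0% = DMSO only wells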). Conditions: HeLa MMTV-bla, beta-lactamase ratio, agonist, 18 h; stronger effect = higher value; percent of dexamethasone control, DMSO zero. In a few lines: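 HeLa GRE-bla reporter cells; 18 h compound exposure at 37 C; 2 h CCF4 loading at room temperature; fluorescence at 460 and 530 nm; EC50 by Hill equation.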

For assay [11] the target is unchanged. Put plainly: qHTS assay for small molecule antagonists of glucocorticoid receptor signaling (AID 588533; active = well fitted inhibition curve with a large enough effect in the signal ratio, with a control signal flat, not every such curve was filed as active; the % refers to the signal ratio; also: % is scaled to controls: 0 for no effect and ±100 for the full control effect). In a few lines:
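Antagonist-mode qHTS: compound titrations added to GRE-bla HeLa cells, then dexamethasone 2 nM final; 18 h, 37 C. CCF4 FRET fluorescence normalized to dexamethasone and DMSO; IC50 from Hill fit.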

The nature of assay [12]: qHTS assay for small molecule antagonists of peroxisome proliferator-activated receptor delta signaling (AID 588535; active = well fitted inhibition curve with a large enough effect in the signal ratio, with a control signal flat, not every such curve was filed as active; the % refers to the signal ratio;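 as to max response: cells co-treated with a PPAR-delta agonist as stimulator during compound exposure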). The following applies: HEK293T PPARd-UAS-bla, beta-lactamase FRET ratio, 18 h; 460 nm channel. In a few lines: (§1)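 Cells were seeded at 4000 per well in assay medium containing 2% charcoal/dextran FBS and held 5 hrs at 37 C. Compounds were then added for 18 hrs. CCF4 substrate was applied for 2 hrs at room temperature before fluorescence reading.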

For assay [13], the target named is Peroxisome proliferator-activated receptor delta (Homo sapiens) (UniProt Q03181). Described as above. In a few lines:
as §1

The target of assay [14] is Peroxisome proliferator-activated receptor gamma (Homo sapiens) (UniProt P37231). Description: qHTS assay for small molecule agonists of peroxisome proliferator-activated receptor gamma signaling (AID 588536; active = well fitted curve in the direction sought with a large enough effect in the signal ratio, with a control signal flat, not every such curve was filed as active; the % refers to the signal ratio;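 also: 0% = DMSO basal wells and 100% = rosiglitazone at 2 µM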). In a few lines: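 Ratiometric blue/green fluorescence (405 nm excitation; 460 and 530 nm emission) from CCF4-loaded HEK293 reporter cells serves as signal. Exposure to test compounds lasts 16 h at 37 C in medium containing 1% charcoal/dextran-treated serum.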

The target of assay [15] is Bile acid receptor (Homo sapiens) (UniProt Q96RI1). Description: qHTS assay for small molecule antagonists of farnesoid X receptor signaling (AID 588526; calls by dose curve; also: % is scaled to controls: 0 for no effect and ±100 for the full control effect). In a few lines:
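Antagonist mode: titrated compounds tested against chenodeoxycholic acid stimulation (normalized to 50 uM CDCA and DMSO) in GeneBLAzer HEK293T cells for 16 h. Beta-lactamase read by CCF4 fluorescence; IC50 from Hill fits.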

The target of assay [16] is Peroxisome proliferator-activated receptor gamma (Homo sapiens) (UniProt P37231). Put plainly: qHTS assay for small molecule antagonists of peroxisome proliferator-activated receptor gamma signaling (AID 588537; active = well fitted inhibition curve with a large enough effect in the signal ratio, with a control signal flat, not every such curve was filed as active; the % refers to the signal ratio;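 also: reporter cells co-stimulated with 50 nM rosiglitazone agonist during compound treatment; % of control where 0% means no effect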). In a few lines:
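Step one: plate 3000 HEK293 UAS-bla cells per well in medium with 1% stripped serum and hold 6-6.5 h at 37 C. Step two: add compound and 50 nM agonist for 16 h. Step three: CCF4 loading, fluorescence read.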

Assay [17] addresses Vitamin D3 receptor (Homo sapiens) (UniProt P11473). Description: qHTS assay for small molecule antagonists of vitamin D receptor signaling (AID 588541; calls by dose curve). In a few lines: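 VDR-UAS-bla HEK293T cells in 2% charcoal-stripped FBS were stimulated with 1-alpha,25-dihydroxyvitamin D3 (3 nM final) plus compound for 16 h at 37 C. The beta-lactamase CCF4 readout was normalized to 50 nM agonist and DMSO, and Hill fits gave IC50.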

For assay [18] the target is unchanged. Put plainly: qHTS assay for small molecule agonists of vitamin D receptor signaling (AID 588543; calls by dose curve;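 also: 0% = DMSO basal and 100% = reference agonist control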). In a few lines:
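Reporter cells (HEK293T, VDR-UAS-bla) were seeded in medium with 2% charcoal-stripped serum and incubated 5 h, then compounds in concentration series were added for 16 h at 37 °C. Stimulation was scaled between DMSO basal and 50 nM 1α,25-dihydroxyvitamin D3.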

Records with an inconclusive call do not appear. The source made the active and inactive calls. Unless noted, calls follow the shape of the dose curve; as a rule, active = well fitted cell-killing curve with a large enough effect; inconclusive = small, poorly fitted or top-dose-only effect; inactive = flat fitted curve, though single readings scatter.

Bile acid receptor (Homo sapiens), sequence (Q96RI1 whole entry, looked up): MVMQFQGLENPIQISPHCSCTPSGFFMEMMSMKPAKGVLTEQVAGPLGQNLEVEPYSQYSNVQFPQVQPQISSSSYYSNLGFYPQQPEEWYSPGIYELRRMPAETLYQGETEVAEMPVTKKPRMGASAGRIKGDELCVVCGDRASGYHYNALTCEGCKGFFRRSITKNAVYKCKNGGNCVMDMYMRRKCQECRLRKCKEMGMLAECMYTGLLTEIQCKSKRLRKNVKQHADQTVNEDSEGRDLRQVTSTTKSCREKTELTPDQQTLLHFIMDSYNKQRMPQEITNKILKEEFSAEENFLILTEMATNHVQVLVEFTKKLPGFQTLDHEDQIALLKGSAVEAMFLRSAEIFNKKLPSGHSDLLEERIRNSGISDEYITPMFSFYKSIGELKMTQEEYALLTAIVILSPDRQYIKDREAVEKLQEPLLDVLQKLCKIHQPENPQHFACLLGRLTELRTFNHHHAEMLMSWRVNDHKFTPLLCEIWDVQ
Peroxisome proliferator-activated receptor delta (Homo sapiens), sequence (Q03181 whole entry, looked up): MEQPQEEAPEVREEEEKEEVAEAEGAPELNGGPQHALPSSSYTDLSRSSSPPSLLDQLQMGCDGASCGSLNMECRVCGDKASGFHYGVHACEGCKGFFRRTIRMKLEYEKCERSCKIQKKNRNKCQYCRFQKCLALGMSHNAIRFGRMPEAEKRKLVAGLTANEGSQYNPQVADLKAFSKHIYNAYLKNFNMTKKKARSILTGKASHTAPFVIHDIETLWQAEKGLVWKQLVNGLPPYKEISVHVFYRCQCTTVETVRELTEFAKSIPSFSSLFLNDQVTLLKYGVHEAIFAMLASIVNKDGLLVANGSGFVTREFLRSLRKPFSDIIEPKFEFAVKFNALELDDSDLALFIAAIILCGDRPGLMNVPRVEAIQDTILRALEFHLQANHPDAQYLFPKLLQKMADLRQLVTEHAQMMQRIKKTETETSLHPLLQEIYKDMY
Vitamin D3 receptor (Homo sapiens), sequence (P11473 whole entry, looked up): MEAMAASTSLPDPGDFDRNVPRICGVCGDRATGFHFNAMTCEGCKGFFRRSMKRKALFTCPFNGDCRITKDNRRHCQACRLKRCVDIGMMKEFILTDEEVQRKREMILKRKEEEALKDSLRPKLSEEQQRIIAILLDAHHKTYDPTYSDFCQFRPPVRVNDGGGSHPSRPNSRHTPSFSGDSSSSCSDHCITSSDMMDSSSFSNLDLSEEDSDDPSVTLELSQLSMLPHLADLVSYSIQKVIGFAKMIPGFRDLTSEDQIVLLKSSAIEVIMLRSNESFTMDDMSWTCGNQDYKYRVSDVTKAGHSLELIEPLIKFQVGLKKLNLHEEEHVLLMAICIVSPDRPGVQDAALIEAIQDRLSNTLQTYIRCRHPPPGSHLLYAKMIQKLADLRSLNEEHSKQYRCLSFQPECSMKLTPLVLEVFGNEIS
Peroxisome proliferator-activated receptor gamma (Homo sapiens), sequence (P37231 whole entry, looked up): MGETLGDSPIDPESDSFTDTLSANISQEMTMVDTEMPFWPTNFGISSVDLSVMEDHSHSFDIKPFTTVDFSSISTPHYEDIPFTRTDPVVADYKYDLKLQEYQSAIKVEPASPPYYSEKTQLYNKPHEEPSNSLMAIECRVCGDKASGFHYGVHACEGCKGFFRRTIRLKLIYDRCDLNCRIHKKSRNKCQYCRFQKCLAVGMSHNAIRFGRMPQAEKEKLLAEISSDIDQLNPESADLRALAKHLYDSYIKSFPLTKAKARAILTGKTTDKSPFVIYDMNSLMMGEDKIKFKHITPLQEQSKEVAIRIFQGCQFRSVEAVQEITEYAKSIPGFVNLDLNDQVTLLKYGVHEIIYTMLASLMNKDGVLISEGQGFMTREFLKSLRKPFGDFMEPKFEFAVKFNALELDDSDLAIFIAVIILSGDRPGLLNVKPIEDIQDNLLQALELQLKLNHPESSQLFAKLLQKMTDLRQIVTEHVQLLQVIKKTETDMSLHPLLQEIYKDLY
Estrogen receptor (Homo sapiens), sequence (P03372 whole entry, looked up): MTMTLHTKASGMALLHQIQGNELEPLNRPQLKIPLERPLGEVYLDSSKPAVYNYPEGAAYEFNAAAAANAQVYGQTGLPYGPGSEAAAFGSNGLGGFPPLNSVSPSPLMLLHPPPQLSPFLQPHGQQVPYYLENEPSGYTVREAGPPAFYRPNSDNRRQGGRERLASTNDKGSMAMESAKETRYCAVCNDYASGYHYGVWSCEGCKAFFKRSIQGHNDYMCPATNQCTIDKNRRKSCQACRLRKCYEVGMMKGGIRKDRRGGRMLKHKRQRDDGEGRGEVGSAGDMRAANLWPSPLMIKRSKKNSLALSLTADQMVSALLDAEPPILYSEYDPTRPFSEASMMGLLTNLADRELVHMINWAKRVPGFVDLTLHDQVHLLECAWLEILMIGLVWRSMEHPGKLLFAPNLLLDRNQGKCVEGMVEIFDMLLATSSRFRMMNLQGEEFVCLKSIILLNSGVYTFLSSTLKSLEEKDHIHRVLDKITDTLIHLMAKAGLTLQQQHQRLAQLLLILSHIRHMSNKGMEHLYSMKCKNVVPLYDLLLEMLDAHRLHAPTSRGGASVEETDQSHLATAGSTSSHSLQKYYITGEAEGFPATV
Glucocorticoid receptor (Homo sapiens), sequence (P04150 whole entry, looked up): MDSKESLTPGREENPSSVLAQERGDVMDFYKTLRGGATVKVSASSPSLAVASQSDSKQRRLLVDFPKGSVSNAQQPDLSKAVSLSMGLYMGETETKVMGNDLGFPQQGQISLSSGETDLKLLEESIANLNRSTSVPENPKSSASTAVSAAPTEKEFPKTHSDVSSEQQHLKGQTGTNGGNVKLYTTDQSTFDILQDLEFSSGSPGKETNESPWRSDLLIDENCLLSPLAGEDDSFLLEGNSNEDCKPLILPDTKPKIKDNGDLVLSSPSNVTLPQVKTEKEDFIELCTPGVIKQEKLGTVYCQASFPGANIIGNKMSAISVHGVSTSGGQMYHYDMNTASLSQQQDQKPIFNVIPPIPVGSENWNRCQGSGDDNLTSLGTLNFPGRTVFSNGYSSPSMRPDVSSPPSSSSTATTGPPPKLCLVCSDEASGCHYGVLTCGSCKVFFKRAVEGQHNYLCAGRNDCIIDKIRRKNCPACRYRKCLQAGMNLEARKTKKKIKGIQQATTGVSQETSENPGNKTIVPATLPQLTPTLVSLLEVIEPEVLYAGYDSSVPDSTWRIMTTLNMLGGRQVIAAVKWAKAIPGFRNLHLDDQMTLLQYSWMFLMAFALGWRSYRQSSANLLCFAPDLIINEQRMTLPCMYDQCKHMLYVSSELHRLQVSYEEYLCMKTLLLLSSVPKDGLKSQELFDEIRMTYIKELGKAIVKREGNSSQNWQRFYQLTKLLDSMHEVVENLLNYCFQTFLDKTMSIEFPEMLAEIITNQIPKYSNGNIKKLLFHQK

For `Cc1c(N)cccc1[N+](=O)[O-]`, the Potency entry in [1], in assay [2], in assay [3], in [5], in assay [6] and in assay [9] was “inactive” each time. Moreover, in [13], the Potency result was “inactive”. Further, the call in [4], in assay [7], in assay [8], in assay [11] and in assay [14] was inactive. In assay [10], the activation is -3.4% (inactive). In [12], the max response was -31.1%.
For `Cc1cc([N+](=O)[O-])ccc1N`, the Potency entry in assay [1], in [2], in [3], in assay [5], in [6] and in assay [9] was “inactive” throughout. Besides, the result in assay [4], in [7], in assay [8], in assay [15], in [14] and in assay [16] was inactive. In addition, the result in assay [17] and in [18] was inactive. In addition, the activation in [10] is -2.44% (inactive).
As to `CCC(O)C(C)(C)C` (stereo not drawn), the Potency entry in [1], in assay [2], in assay [3], in assay [5], in assay [6] and in assay [9] was “inactive” throughout. Also, in [13], the Potency result was “inactive”. For the same molecule, the molecule was classed as inactive in assay [4], in assay [7], in [8], in assay [15], in assay [14] and in assay [16]. In addition, the max response in assay [12] amounted to 11.2%.
On to `Cc1nc2ccc(Cl)cc2[nH]1`, for which the Potency entry in assay [1], in assay [2], in assay [3], in assay [6] and in assay [9] was “inactive” in each case. Moreover, the molecule was called inactive in assay [4], in [7], in [8], in assay [15], in [11] and in assay [14]. Besides, the outcome in assay [16], in assay [17] and in [18] was inactive.
Take `O=C(O)c1cccc(Cl)c1Cl`: the Potency result in assay [1], in assay [3], in assay [6], in [9] and in assay [13] was “inactive” each time. In addition, the outcome in assay [4], in assay [7], in [8], in assay [14], in [16] and in assay [17] was inactive. Further, the call in assay [18] was inactive. Further, the activation in [10] was 6.71% (inactive). For the same molecule, in assay [12], the max response worked out at 5.12%.
Take `COc1ccc(N=[N+]([O-])c2ccc(OC)cc2)cc1`: the Potency result in assay [1], in assay [2], in [3], in assay [5], in [6] and in assay [9] was “inactive” throughout. Also, in assay [13], the Potency entry was “inactive”. The call in [4], in [7], in assay [8], in [14], in [17] and in assay [18] was inactive. The activation in assay [10] is 9.01% (inactive). Moreover, the max response in [12] was determined as 8.26%.
In the case of `O=[N+]([O-])c1cccc(C(F)(F)F)c1`, the Potency entry in [1], in [2], in assay [3], in assay [6] and in assay [9] was “inactive” throughout. Also, the outcome in [4], in [7], in assay [8], in assay [11], in [14] and in assay [16] was inactive. Moreover, the molecule was called inactive in assay [17] and in [18]. Also, the activation in [10] is -5.05% (inactive).
As for `Cc1cscn1`, the Potency result in [1], in [2], in assay [3], in assay [5], in assay [6] and in assay [9] was “inactive” each time. The Potency result in [13] is “inactive”. In addition, the molecule was classed as inactive in assay [4], in assay [7], in [8], in assay [14], in assay [16] and in [17]. In [18], the molecule was classed as inactive. The max response in [12] was -36.6%.
In the case of `Cc1ccc(Cl)cc1`, the Potency entry in assay [1], in assay [2], in assay [3], in assay [6], in assay [9] and in assay [13] was “inactive” throughout. Also, the molecule was called inactive in assay [4], in [7], in assay [8], in [14], in assay [17] and in [18]. Further, the activation in assay [10] was -1.4% (inactive). Further, the max response in [12] was -18%.
Turning to `CNc1ccc([N+](=O)[O-])cc1`, the Potency entry in [1], in [2], in assay [3], in assay [5], in assay [6] and in assay [9] was “inactive” in each case. Besides, the molecule was classed as inactive in assay [4], in [7], in assay [8], in [11], in assay [14] and in assay [16]. In assay [10], the activation was -3.38% (inactive).
Turning to `CCOCC(=O)O`, the Potency result in assay [1], in [2], in assay [3], in assay [5], in assay [6] and in assay [9] was “inactive” throughout. In addition, the result in assay [4], in [7], in assay [8], in assay [11], in [14] and in [16] was inactive. For the same molecule, the result in assay [17] and in assay [18] was inactive. Moreover, in assay [10], the activation is 2.71% (inactive). Besides, the max response in [12] was -19%.
